Our source for the binding signal values is PMC7862700, “An all-to-all approach to the identification of sequence-specific readers for epigenetic DNA modifications on cytosine”.

What all share (test): DAPPL (digital affinity profiling via proximity ligation, sequencing); 10 mM Tris-HCl pH 7.5, 50 mM NaCl, 1 mM DTT, 4% glycerol, room temperature, 30 min; GST-TFs on glutathione beads, 16-mer random dsDNA library, 0.1% formaldehyde crosslink after washing; high values mean tight binding
Conditions in all cases: protein: recombinant; tags: N-terminal GST; dsDNA, one strand shown

One test deals with T1, ERG (Homo sapiens, UniProt P11308 1-479).
T1 sequence: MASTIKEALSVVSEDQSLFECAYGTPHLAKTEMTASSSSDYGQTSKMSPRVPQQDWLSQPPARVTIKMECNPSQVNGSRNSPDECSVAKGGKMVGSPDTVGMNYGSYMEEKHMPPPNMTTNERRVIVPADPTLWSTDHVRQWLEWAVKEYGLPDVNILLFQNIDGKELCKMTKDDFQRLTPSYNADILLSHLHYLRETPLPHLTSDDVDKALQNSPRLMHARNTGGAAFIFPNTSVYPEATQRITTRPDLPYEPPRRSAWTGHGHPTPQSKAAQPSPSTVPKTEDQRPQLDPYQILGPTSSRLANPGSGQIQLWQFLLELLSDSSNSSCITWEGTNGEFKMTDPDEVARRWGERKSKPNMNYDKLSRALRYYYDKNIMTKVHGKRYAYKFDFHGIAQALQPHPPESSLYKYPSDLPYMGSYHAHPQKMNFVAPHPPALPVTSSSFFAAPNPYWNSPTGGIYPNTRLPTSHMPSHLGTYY
Put shortly:
(§1)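 GST fusions of human transcription factors were expressed in yeast and captured with glutathione beads. Once given DNA barcodes and pooled alongside a tag-only sample, they were incubated for 30 min at room temperature with 200 nmole of a random double-stranded 16-mer DNA library in Tris/NaCl/DTT/glycerol buffer, then washed, crosslinked (0.1% formaldehyde), proximity-ligated, PCR-amplified and sequenced on an Illumina NextSeq500. The binding signal of each hexamer is its read frequency for a factor divided by its frequency for the tag-only sample.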

For another test, the target named is ELF1 (Homo sapiens, UniProt P32519 1-619). Put shortly: as §1
ELF1, sequence (P32519 whole entry): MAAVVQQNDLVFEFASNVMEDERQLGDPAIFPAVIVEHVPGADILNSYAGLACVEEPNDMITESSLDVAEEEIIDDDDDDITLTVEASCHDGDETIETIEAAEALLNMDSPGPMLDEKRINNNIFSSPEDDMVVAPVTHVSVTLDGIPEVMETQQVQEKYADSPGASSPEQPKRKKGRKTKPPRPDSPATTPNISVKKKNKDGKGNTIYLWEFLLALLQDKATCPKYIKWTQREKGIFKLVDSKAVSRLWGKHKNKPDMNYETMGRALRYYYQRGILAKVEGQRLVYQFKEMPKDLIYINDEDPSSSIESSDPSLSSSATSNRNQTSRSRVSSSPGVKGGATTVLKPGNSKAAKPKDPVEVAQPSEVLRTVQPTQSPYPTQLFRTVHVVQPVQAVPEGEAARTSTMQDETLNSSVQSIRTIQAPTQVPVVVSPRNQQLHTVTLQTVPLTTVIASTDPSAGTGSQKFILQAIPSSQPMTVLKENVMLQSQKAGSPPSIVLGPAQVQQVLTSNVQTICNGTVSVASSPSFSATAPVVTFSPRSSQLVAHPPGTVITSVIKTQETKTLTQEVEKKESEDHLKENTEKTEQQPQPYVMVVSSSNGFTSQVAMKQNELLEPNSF
A further test addresses T2, EHF (Homo sapiens, UniProt Q9NZC4 1-300).
T2 sequence: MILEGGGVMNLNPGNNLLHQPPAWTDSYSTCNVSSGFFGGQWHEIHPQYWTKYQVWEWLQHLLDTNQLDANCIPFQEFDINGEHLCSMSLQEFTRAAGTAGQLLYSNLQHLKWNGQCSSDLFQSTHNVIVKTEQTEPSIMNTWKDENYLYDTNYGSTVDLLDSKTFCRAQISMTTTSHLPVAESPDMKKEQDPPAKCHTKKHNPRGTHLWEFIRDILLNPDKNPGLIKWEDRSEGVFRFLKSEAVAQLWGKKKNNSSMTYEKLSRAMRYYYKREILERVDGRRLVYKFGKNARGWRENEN
Put shortly:
as §1

The target of another test is ETV5 (Homo sapiens, UniProt P41161 1-510). Put shortly:
as §1

The target in the next test is T3, ELK4 (Homo sapiens, UniProt P28324-2 1-405).
T3 sequence: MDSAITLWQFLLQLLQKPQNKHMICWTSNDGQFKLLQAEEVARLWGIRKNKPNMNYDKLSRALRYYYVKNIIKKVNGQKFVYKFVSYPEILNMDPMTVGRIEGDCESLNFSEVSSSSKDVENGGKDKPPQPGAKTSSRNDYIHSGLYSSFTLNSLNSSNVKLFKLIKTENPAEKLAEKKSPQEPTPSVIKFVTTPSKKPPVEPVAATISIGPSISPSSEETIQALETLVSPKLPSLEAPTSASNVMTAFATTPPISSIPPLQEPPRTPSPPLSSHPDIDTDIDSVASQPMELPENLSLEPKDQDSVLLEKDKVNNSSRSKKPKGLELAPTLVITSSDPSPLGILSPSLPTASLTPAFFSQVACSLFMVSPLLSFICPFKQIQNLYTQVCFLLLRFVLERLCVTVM
Put shortly:
as §1

For another test, the target named is T4, ETV2 (Homo sapiens, UniProt O00321 1-342).
T4 sequence: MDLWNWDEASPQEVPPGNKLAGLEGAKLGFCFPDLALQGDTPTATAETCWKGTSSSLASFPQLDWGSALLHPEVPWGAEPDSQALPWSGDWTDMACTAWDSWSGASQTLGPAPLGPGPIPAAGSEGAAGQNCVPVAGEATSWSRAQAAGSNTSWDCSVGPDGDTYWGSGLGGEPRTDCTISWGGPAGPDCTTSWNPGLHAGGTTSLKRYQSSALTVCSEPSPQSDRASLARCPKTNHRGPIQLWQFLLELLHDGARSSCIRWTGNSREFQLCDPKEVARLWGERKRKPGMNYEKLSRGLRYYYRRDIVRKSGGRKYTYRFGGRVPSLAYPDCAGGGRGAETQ
Put shortly: as §1

The target of another test is T5, ELF3 (Homo sapiens, UniProt P78545 1-371).
T5 sequence: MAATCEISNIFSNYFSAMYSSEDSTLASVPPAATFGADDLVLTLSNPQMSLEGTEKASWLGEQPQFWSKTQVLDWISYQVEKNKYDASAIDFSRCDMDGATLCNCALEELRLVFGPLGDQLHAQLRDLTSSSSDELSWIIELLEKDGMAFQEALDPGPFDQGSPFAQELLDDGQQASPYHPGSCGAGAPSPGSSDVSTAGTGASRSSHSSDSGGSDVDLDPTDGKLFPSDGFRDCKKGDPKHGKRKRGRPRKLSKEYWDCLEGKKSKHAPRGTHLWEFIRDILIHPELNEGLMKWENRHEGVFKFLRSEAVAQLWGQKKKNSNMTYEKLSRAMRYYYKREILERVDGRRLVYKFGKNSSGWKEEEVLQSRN
Put shortly:
as §1

The target in the next test is T6, ERF (Homo sapiens, UniProt P50548 1-548).
T6 sequence: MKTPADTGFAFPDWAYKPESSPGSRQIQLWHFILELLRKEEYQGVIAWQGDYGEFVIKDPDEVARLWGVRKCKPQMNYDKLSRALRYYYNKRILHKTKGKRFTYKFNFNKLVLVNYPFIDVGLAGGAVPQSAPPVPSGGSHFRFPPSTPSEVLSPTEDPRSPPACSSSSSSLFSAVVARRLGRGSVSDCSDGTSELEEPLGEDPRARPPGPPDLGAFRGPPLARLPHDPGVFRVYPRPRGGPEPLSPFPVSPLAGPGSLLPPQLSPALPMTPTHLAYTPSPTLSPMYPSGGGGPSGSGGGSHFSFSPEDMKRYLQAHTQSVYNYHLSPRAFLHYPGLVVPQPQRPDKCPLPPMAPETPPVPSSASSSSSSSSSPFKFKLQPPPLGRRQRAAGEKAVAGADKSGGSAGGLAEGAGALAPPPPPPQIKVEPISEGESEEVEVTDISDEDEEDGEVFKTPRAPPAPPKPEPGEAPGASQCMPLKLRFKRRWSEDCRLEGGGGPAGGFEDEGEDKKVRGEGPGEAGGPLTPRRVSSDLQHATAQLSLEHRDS
Put shortly:
as §1

For a further test, the target named is T7, ETV3L (Homo sapiens, UniProt Q6ZN32 1-361).
T7 sequence: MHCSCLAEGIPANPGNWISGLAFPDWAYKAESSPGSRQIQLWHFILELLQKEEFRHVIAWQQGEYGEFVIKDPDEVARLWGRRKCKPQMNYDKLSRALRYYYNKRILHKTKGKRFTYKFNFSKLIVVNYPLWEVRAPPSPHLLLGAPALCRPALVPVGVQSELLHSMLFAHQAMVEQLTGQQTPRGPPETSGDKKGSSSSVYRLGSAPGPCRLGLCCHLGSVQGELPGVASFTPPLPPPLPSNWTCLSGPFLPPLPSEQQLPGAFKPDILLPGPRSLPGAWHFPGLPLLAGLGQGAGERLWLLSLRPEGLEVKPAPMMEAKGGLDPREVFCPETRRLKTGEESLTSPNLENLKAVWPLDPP
Put shortly:
as §1

The target in another test is T8, ETS2 (Homo sapiens, UniProt P15036 1-469).
T8 sequence: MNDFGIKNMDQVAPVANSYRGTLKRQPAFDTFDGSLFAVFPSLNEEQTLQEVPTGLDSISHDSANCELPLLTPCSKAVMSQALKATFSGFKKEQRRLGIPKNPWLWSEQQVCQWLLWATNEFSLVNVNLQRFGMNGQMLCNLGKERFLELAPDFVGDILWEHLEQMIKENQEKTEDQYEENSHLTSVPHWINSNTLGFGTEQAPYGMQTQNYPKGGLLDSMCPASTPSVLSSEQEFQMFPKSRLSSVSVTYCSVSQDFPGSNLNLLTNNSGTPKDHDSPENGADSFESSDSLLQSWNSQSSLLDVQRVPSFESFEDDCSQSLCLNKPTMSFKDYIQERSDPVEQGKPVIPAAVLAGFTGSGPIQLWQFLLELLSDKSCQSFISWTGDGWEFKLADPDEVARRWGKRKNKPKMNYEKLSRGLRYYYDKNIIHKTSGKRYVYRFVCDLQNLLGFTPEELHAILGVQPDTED
Put shortly: as §1

The next test addresses T9, ETV7 (Homo sapiens, UniProt Q9Y603 1-341).
T9 sequence: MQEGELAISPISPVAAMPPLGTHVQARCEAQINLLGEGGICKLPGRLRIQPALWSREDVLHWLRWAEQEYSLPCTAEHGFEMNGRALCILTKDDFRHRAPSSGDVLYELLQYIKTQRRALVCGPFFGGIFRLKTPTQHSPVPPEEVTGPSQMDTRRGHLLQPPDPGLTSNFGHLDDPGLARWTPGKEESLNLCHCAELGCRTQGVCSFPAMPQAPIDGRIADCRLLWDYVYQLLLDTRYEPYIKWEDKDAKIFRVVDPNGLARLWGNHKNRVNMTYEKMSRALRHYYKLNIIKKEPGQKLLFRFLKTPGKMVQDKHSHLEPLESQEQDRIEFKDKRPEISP
Put shortly: as §1

Another test deals with T10, ETV3 (Homo sapiens, UniProt P41162-2 1-143).
T10 sequence: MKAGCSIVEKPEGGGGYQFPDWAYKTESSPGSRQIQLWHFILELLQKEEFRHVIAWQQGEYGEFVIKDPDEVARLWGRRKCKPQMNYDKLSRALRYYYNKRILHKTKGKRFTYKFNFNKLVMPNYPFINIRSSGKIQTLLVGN
Put shortly:
as §1

The target in the next test is ETV6 (Homo sapiens, UniProt P41212 1-452). Put shortly:
as §1

ETV5, sequence (P41161 whole entry): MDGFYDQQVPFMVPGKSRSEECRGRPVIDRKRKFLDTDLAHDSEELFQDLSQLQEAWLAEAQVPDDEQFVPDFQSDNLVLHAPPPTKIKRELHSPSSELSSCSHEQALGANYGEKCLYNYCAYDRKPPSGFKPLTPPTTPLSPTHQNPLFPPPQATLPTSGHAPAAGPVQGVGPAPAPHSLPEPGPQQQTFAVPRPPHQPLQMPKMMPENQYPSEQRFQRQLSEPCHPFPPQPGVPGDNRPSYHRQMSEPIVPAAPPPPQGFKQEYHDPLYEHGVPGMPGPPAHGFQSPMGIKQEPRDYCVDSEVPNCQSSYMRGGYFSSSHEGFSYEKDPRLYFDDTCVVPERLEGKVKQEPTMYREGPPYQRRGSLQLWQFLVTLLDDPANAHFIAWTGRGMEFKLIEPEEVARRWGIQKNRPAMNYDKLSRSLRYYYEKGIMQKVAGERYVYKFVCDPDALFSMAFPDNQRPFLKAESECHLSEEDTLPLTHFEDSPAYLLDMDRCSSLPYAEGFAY
ETV6, sequence (P41212 whole entry): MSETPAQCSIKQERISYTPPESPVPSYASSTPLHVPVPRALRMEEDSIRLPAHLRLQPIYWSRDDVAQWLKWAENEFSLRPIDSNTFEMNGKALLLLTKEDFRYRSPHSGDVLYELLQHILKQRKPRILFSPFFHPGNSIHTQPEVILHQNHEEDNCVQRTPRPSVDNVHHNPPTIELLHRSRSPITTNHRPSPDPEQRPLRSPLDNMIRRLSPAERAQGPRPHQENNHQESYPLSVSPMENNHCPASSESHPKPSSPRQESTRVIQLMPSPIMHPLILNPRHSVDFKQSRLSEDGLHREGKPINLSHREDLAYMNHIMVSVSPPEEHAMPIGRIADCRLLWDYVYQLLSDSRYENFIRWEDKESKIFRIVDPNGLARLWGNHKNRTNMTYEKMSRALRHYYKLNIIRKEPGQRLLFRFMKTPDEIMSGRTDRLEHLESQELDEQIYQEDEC

In the case of TCAAGC, the binding signal is 1.01 fold enrichment (6-mer frequency, TF over GST control) with ERG; 1 fold enrichment (6-mer frequency, TF over GST control) with ELF1; 1.01 fold enrichment (6-mer frequency, TF over GST control) with EHF; 1.02 fold enrichment (6-mer frequency, TF over GST control) in the test with ETV5; 1.01 fold enrichment (6-mer frequency, TF over GST control) with ELK4; 1.09 fold enrichment (6-mer frequency, TF over GST control) with ETV2. Besides, the binding signal is 1.04 fold enrichment (6-mer frequency, TF over GST control) with ELF3; 1.06 fold enrichment (6-mer frequency, TF over GST control) in the test with ERF; 1.08 fold enrichment (6-mer frequency, TF over GST control) with ETV3L; 1 fold enrichment (6-mer frequency, TF over GST control) with ETS2; 1.04 fold enrichment (6-mer frequency, TF over GST control) in the test with ETV7; 1.08 fold enrichment (6-mer frequency, TF over GST control) in the test with ETV3. Besides, in the test with ETV6, the binding signal is 1.03 fold enrichment (6-mer frequency, TF over GST control).
